Test results published in PubChem BioAssay (NCATS).
Records with an inconclusive call do not appear. The source made the active and inactive calls. Calls follow the shape of the dose curve; as a rule, active = well fitted inhibition curve with a large enough effect; inconclusive = small, poorly fitted or top-dose-only effect; inactive = flat fitted curve, though single readings scatter. *1 amine or outer side, *2 acyl side, *3 side chain or, on linkers, in order; H or OH if unused. Where a SMILES comes first, the peptide text is derived from it. [ ]: non-standard residue; d: D form. The star is where a group is joined. ξ: configuration not given here. X9 = CCC(C)(N*)C(=O)C1CC[C@@H](C(=O)N[C@@H](Cc2ccccc2)C(=O)NCC(=O)O)N1; ξTyr(βOH) = NC(C(=O)O)C(O)c1ccc(O)cc1; X8 = O=C([C@@H]1CC(O)CN1[*:1])[*:2]; aIle = CC[C@@H](C)[C@H](N)C(=O)O; Thr(3ξ) = CC(O)[C@H](N)C(=O)O; ξIva = CCC(C)(N)C(=O)O; Aib = CC(C)(N)C(=O)O

How the values were obtained:
Experiment in all cases: Cytotoxic Profiling of Annotated Libraries Using Quantitative High-Throughput Screening (AID 1296008); also: nearly all actives have a fitted effect of over 60% in size
Conditions in all cases: Five cell lines viability, CellTiter-Glo ATP luminescence, 48-72 h; max response: hits give low values
CRL-7250 = system: CRL-7250
In short: (§1)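 Cytotoxicity was measured as CellTiter-Glo ATP luminescence, read after 10 min at room temperature. Compound treatment of the cells lasted 48 or 72 hr at 37 degrees Celsius in a qHTS format.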

HEK293 = system: HEK293
In short: as §1

HaCat = system: HaCat
In short: as §1

KB-3-1 = system: KB-3-1
In short: as §1

NIH3T3 = system: NIH3T3
In short: as §1

Measured: max response
% is scaled to controls: 0 for no effect and ±100 for the full control effect.

CC1(C)C=Cc2c(ccc3c2N=C2C(C)(C)[C@@H]4C[C@]56CCCN5C(=O)[C@@]4(C[C@]23O)NC6=O)O1
inactive: CRL-7250 3.82% | HEK293 | HaCat 3.57% | KB-3-1 | NIH3T3 -4.67%

CC1=CC(=O)CC(C)(C)[C@@]1(O)/C=C/C(C)O[C@@H]1O[C@H](CO)[C@@H](O)[C@H](O)[C@H]1O (stereo not given in full)
inactive: CRL-7250 -4.8% | HEK293 -13.1% | HaCat | KB-3-1 | NIH3T3

CC(C)C1NC(=O)CNC(=O)C2CCCN2C(=O)C(Cc2c[nH]c3ccccc23)NC(=O)CNC(=O)C(C(O)c2ccc(O)cc2)NC(=O)CNC1=O (stereo not given) (cyclo(G[ξTyr(βOH)]GWPGV); configuration not given here)
inactive: CRL-7250 -8.12% | HEK293 1.2% | HaCat | KB-3-1 2.88% | NIH3T3

CC[C@@H](C)[C@H](NC(=O)C(C)(C)NC(=O)[C@H](CCC(N)=O)NC(=O)C(C)(CC)NC(=O)[C@H](Cc1c[nH]c2ccccc12)NC(C)=O)C(=O)N[C@H](C(=O)NC(C)(C)C(=O)N[C@@H](CC(C)C)C(=O)NC(C)(C)C(=O)N1CCC[C@H]1C(=O)N[C@@H](CCC(N)=O)C(=O)NC(C)(C)C(=O)N1CC(O)C[C@H]1C(=O)NC(C)(CC)C(=O)C1CC[C@@H](C(=O)N[C@@H](Cc2ccccc2)C(=O)NCC(=O)O)N1)C(C)O (stereo not given in full) (Ac-W[ξIva]Q[Aib][aIle][Thr(3ξ)][Aib]L[Aib]PQ[Aib][X8]-X9)
inactive: CRL-7250 -9.43% | HEK293 -13.1% | HaCat inactive; activator | KB-3-1 -1.3% | NIH3T3 -1.9%

C=C(C(=O)O)C1CC(O)C2(C)CCCC(C)(O)C2C1 (stereo not given)
inactive: CRL-7250 | HEK293 -8.07% | HaCat -11.8% | KB-3-1 0.961% | NIH3T3

COc1cc(/C=C/C(=O)O)ccc1O[C@@H]1O[C@H](CO)[C@@H](O)[C@H](O)[C@H]1O[C@@H]1OC[C@](O)(CO)[C@H]1O
inactive: CRL-7250 | HEK293 -3.47% | HaCat | KB-3-1 0.854% | NIH3T3

CC(/C=C/C=C(\C)C(=O)O[C@@H]1O[C@H](CO[C@@H]2O[C@H](CO)[C@@H](O)[C@H](O)[C@H]2O)[C@@H](O)[C@H](O)[C@H]1O)=C\C=C\C=C(C)\C=C\C=C(/C)C(=O)O[C@@H]1C[C@](O)(C(=O)O)C[C@@H](O)[C@H]1OC(=O)/C=C/c1ccc(O)c(O)c1
inactive: CRL-7250 -12.4% | HEK293 2.1% | HaCat 1.58% | KB-3-1 5.86% | NIH3T3

CSCC1OC(n2cnc3c(N)ncnc32)C(O)C1O (stereo not given)
inactive: CRL-7250 | HEK293 | HaCat 2.69% | KB-3-1 | NIH3T3 -0.346%

C=C1[C@@H]2CC[C@@]3(C)[C@H](c4ccoc4)OC(=O)C[C@]13O[C@H]1CC(=O)C(C)(C)[C@H](C(O)C(=O)OC)[C@]12C (stereo not given in full)
inactive: CRL-7250 -0.794% | HEK293 -5.89% | HaCat | KB-3-1 | NIH3T3

COC(=O)C1=CO[C@@H](O[C@@H]2O[C@H](CO)[C@@H](O)[C@H](O)[C@H]2O)[C@H]2[C@@H]1[C@H](O)[C@H](O)[C@]2(C)O
inactive: CRL-7250 -3.33% | HEK293 1.23% | HaCat | KB-3-1 1.73% | NIH3T3 2.04%

CC(C)=CCC(O)[C@](C)(O)C1[C@H](O)C[C@@]2(C)C3CC=C4C(C[C@H](O)[C@@H](O[C@@H]5O[C@H](CO)[C@@H](O)[C@H](O)[C@H]5O)C4(C)C)[C@]3(C)C(=O)C[C@]12C (stereo not given in full)
inactive: CRL-7250 4.58% | HEK293 -6.78% | HaCat -8.01% | KB-3-1 | NIH3T3

CC(O)C1NC(=O)C2CCCN2C1=O (stereo not given)
inactive: CRL-7250 3.11% | HEK293 | HaCat -1.16% | KB-3-1 | NIH3T3 -1.84%

CC(CCO)CCC1C2(C)CCCC(C)(C)C2CC[C@@]1(C)O (stereo not given in full)
inactive: CRL-7250 | HEK293 -13.3% | HaCat -19.9% | KB-3-1 7.08% | NIH3T3

C=C1C[C@]23C[C@H]1CC[C@H]2[C@]1(C)CC[C@H](O)[C@@](C)(C(=O)O)[C@H]1[C@@H]3C(=O)O
inactive: CRL-7250 -9.09% | HEK293 0.167% | HaCat | KB-3-1 -2.4% | NIH3T3 2.39%

CSCC[C@H](NC(=O)[C@H](CO)NC(=O)[C@H](CCC(=O)O)NC(C)=O)C(=O)N[C@H](C=O)CC(=O)O (Ac-ESMD-aldehyde)
inactive: CRL-7250 3.88% | HEK293 0.953% | HaCat | KB-3-1 2.69% | NIH3T3 -20.7%

C/C=C1/C[N+](C)([O-])C2Cc3c([nH]c4ccccc34)C(=O)CC1C2C(=O)OC (stereo not given)
inactive: CRL-7250 -5.18% | HEK293 -0.509% | HaCat | KB-3-1 8.09% | NIH3T3 -1.66%

C[C@@H]1C[C@@H](O)[C@@]2(CO)C(CO)=CCC[C@@H]2[C@@]12C[C@@H](c1ccoc1)OC2=O
inactive: CRL-7250 | HEK293 4.88% | HaCat | KB-3-1 4% | NIH3T3

C[C@@H]1CC2OC(=O)C3=C2C(CCC3O)[C@@]12C[C@@H](c1ccoc1)OC2=O (stereo not given in full)
inactive: CRL-7250 -0.741% | HEK293 2.79% | HaCat | KB-3-1 | NIH3T3
